# According to PubChem BioAssay (EPA / NIEHS):
# Records with an inconclusive call do not appear. Active and inactive are the calls of the source. Rule for the calls: active = hit-call score of the fitted dose curve at least 0.9, where 1 is the maximum; inconclusive = response in the unintended direction; inactive = score below 0.9.
# Test: ATG_XTT_Cytotoxicity: Cytotoxicity Assessment in the Attagene TRANS-FACTORIAL HepG2 Assay (AID 2283584)
# Procedure, shortened: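 HepG2 cells transiently transfected with GAL4-UAS multiple reporter units, dosed 24 h; cytotoxicity read by XTT as loss of signal versus DMSO baseline.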
row,SMILES,outcome
1,C[Si](C)(C)O[Si](O)(O)O,inactive
2,C=CC(=O)OCC(Br)CBr (centres undefined),inactive
3,O=c1c2ccccc2oc2ccccc12,inactive
4,c1ccc2c(c1)ccc1ncccc12,inactive
5,CCCCC/C=C\CCC=O,inactive
6,COCc1c(C(C)C)nc(C(C)C)c(/C=C/[C@@H](O)C[C@@H](O)CC(=O)O)c1-c1ccc(F)cc1,inactive
7,Nc1ccc(Oc2ccc(N)c(N)c2)cc1,inactive
8,CCCCNc1ccc(NCCCC)c2c1C(=O)c1ccccc1C2=O,inactive
9,c1cc(C(c2ccc(OCC3CO3)cc2)C(c2ccc(OCC3CO3)cc2)c2ccc(OCC3CO3)cc2)ccc1OCC1CO1 (centres undefined),inactive
10,Cn1c(=O)[nH]c2ncn(C)c2c1=O,inactive
11,C=CC(=O)OCCOC1C2CCC1C1CC=CC12 (centres undefined),inactive
12,CCOc1nc(F)cc2nc(S(=O)(=O)Nc3c(Cl)cccc3C(=O)OC)nn12,inactive
13,CC(C)(C)c1n[nH]c(=O)n(N)c1=O,inactive
14,O=C1Nc2ccccc2C1(c1ccc(O)cc1)c1ccc(O)cc1,inactive
15,CCCCCCCOC(=O)CCC,inactive
16,CC(C)c1ccc2cc(C(C)C)ccc2c1,inactive
17,O=C(c1ccccc1)C1CCC1,inactive
18,CC(C)(C)C1CCCCC1=O (centres undefined),inactive
19,COc1ccc2nc(N)sc2c1,inactive
